The list is not random: actives were taken first. Their share in the collection is about 7.8%.
Bst PK mod – Pyruvate Kinase; purified pyruvate kinase, luminescence ATP production; ribose 5-phosphate activator present at AC10; Potency, µM; hit rate 1.2% among 51,000; in the data active = potency below about 11 µM; inconclusive = mostly about 12 µM to 25 µM;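 the screen sought inhibitors and activators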;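 also: scaled between full activation by ribose 5 phosphate and full inhibition by luteolin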
FLuc inh – qHTS Assay for Inhibitors of Firefly Luciferase; Luciferin 4-monooxygenase (Photinus pyralis), P08659; purified firefly luciferase, luminescence, 8 min; Potency, µM (series often up to 57.1 µM), for inactives: top-dose activity change, negative = inhibition, actives largely listed as inhibitors; hit rate 2.2% among 72,000; AID 411, 2009; also: % is scaled to controls: 0 for no effect and ±100 for the full control effect; nearly all actives have a fitted effect of over 40% in size
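Here, luciferase activity is measured as luminescence following an 8 min room-temperature reaction at 10 uM ATP, pH 7.2. Every library sample is titrated.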
ALOX15 inhib – qHTS Assay for Inhibitors of 15-hLO (15-human lipoxygenase); Polyunsaturated fatty acid lipoxygenase ALOX15 (Homo sapiens), P16050; Potency, µM (titrated, usually from 57.1 µM), without a hit: top-dose activity change, negative = inhibition, usual class: inhibitors; hit rate 1.4% among 74,000; purified 15hLO-1, xylenol orange hydroperoxide absorbance; also: % is scaled to controls: 0 for no effect and ±100 for the full control effect; nearly all actives have a fitted effect of over 55% in size
Target sequence (P16050 whole entry, looked up): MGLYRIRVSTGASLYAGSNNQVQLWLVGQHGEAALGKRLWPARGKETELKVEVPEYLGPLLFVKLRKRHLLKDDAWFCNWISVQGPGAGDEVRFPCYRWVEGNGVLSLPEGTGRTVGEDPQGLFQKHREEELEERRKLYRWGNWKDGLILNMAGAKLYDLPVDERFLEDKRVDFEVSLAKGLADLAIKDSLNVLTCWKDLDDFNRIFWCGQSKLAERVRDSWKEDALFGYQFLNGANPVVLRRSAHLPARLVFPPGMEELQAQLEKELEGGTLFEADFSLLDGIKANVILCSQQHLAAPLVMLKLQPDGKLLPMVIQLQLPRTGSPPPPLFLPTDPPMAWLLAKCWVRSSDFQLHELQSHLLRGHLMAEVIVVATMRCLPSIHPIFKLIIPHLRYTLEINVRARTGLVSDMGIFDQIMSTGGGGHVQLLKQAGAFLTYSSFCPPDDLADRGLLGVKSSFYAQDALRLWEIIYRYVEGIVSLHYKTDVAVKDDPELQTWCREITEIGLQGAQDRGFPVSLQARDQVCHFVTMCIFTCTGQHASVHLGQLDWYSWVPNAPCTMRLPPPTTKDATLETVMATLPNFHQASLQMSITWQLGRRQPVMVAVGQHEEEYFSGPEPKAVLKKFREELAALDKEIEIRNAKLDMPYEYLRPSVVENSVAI
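Quantitative HTS in 25 mM Hepes pH 7.5 containing 0.01% Triton X-100: human 15hLO-1 at 40 nM, arachidonic acid at 50 uM, 6 min turnover. Product quantified via ferrous oxidation/xylenol orange, 573:405 nm absorbance ratio.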
HEK293 cAMP cs – qHTS Assay for Agonists of the Thyroid Stimulating Hormone Receptor: Activators of Intracellular cAMP Concentrations in Parental HEK 293; parental HEK293 CNG cAMP sensor, membrane potential fluorescence; hit rate 2.5% among 73,000; AID 938, 2007; Potency, µM (titrated, usually from 57.1 µM), for inactives: at the top dose activation, usual class: activators; also: % of control where 0% means no effect; nearly all actives have a fitted effect of over 55% in size
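Parental HEK 293 cells stably expressing a modified CNG channel (no TSHR) report cAMP rise as membrane depolarization. Membrane potential dye with 100 uM RO 20-1724 was loaded for 60 min at room temperature, then compound added for 30 min; fluorescence read at 590 nm.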
Tau fil binding – qHTS Assay for Tau Filament Binding; Microtubule-associated protein tau (Homo sapiens), P10636; recombinant tau filaments, thioflavin S fluorescence, 15 h; filaments grown with octadecylsulfate alongside compound; Potency, µM (top dose mostly 57.1 µM), for the others: top-dose activity change, negative = inhibition; hit rate 2% among 71,000; AID 596, 2007;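 also: % is scaled to controls: 0 for no effect and ±100 for the full control effect; actives lower thioflavin S fluorescence by blocking filaments or displacing dye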
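Thioflavine S fluorescence (ex 450, em 510 nm) reports filaments formed from 1 uM human tau plus 30 uM ODS over 15 h at 37 C (10 mM HEPES pH 7.4, 100 mM NaCl, 5 mM DTT); compounds displacing dye or blocking filaments lower signal.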
TSHR ag – qHTS Assay for Agonists of the Thyroid Stimulating Hormone Receptor; Potency, µM (series often up to 57.1 µM), inactives show at the highest dose activation, hits mostly activators; AID 926, 2007; HEK293-CNG-TSHR cells (CNG channel as cAMP sensor), membrane potential dye, cAMP; Thyrotropin receptor (Homo sapiens), P16473; hit rate 0.48% among 73,000; active = well fitted activation curve with a large enough effect in the main read-out, with a control signal flat, not every such curve was filed as active; inconclusive = small, poorly fitted or top-dose-only effect, or a change in a side signal; inactive = no such curve, though single readings can be large or run the other way; % of control where 0% means no effect;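 also: the control signal comes from parental cells without the receptor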
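HEK 293 cells stably expressing TSHR and a cAMP-gated CNG channel; parental CNG-only cells as counterscreen. Cells preloaded 60 min with membrane potential dye plus 100 uM RO 20-1724, then compound 30 min; fluorescence read at 590 nm.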
Starred values were filed as active, the others as inactive; ? = inconclusive; . = not tested or not shown; ! = repeats disagree; [ ] = remark or other dose. Unless noted, calls follow the shape of the dose curve; as a rule, active = well fitted curve in the direction sought with a large enough effect; inconclusive = small, poorly fitted or top-dose-only effect, or another doubt; inactive = no such curve, though single readings can be large; an effect the other way counts as inactive or inconclusive. Potency is read from the fitted curve at half-maximal effect.

SMILES	Bst PK mod	FLuc inh	ALOX15 inhib	HEK293 cAMP cs	Tau fil binding	TSHR ag
Cc1ccccc1-c1nc(CS(=O)(=O)CC(=O)NCc2ccccc2)c(C)o1	.	3%	-14%	27%	34%	16µM*
c1ccc2c3c([nH]c2c1)-c1[nH]ncc1CC3	3.1*	-5%	7%	-31%	22%	?
CCOC(=O)c1ccc(N2C(=O)CC(SCC(N)C(=O)OCC)C2=O)cc1 (stereo not drawn)	>57	-2%	-7%	3.2µM*	-1%	?
COc1ccc(C(=O)n2c(-c3ccco3)nc3ccccc32)cc1	>57	-4%	?	25µM*	12%	?
C=CCOC(=O)C1CC=CCC1C(=O)Oc1ccc(F)cc1F (stereo not drawn)	.	-5%	-13%	29%	-3%	.
CCOc1ccc2nc(N3CCCC(C(=O)N4CCN(CC)CC4)C3)sc2c1 (stereo not drawn)	.	?	-9%	-1%	-18%	-10%
COC(=O)CCn1nnc(-c2cccs2)n1	>57	3%	4%	5%	-1%	-2%
COCCNc1ccnc(-c2ccccc2C(F)(F)F)n1	.	-6%[2.29 µM]	7%	15%	-21%	-4%
C=C(C)C1CC[C@]2(CO)CC[C@@]3(C)[C@H](CCC4[C@@]5(C)CCC(O)C(C)(C)C5CC[C@@]43C)C12 (stereo partly drawn)	.	.	-11%	.	.	.
C#C[C@H](N)CCC(=O)O	.	0%	3%	-2%	2%	1%
CCN(CCCNC(=O)CN(C)S(=O)(=O)c1cccc2nsnc12)c1cccc(C)c1	>57	-1%	-11%	-7%	16µM*	19%
Cn1ccnc1C[C@@](C)(O)c1ccccc1	.	1%[11.4 µM]	2%[11.4 µM]	15%[11.4 µM]	8%[11.4 µM]	0%[11.4 µM]
CCC(=O)Nc1nonc1-c1nc2ccccc2n1N(C(=O)CC)C(=O)CC	>57	2%	9%	9%	-18%	6%[11.4 µM]
Cc1c(C(=O)NCCCN2CCCC2=O)oc2ccc(S(=O)(=O)N3CCOCC3)cc12	>57	-1%	6%	-3%	2%	-5%[11.4 µM]
CCNC(=O)C1CC(=O)N(Cc2ccc(F)cc2)C(=Nc2ccc(OC)cc2)S1 (stereo not drawn)	>57	-33%	6%	1%	273%	17%
Cc1cccc(-n2ncc3c(NC(C)C)ncnc32)c1	.	13µM*	-5%	?	-10%	?
COc1ccccc1N1CCN(C(c2ccccc2Cl)c2nnnn2C(C)(C)C)CC1 (stereo not drawn)	>57	-1%	4%	?	14%	?
Cc1ccc(-c2noc(CCC(=O)NC3CCCc4ccccc43)n2)cc1 (stereo not drawn)	>57	4%	-1%	32µM*	25%	?
CC(=O)Nc1ccc(-c2cn3ccsc3n2)cc1	?	16µM*	1%	6%	2%	5%
Cc1ccc(-c2nnn(CC(=O)N(Cc3ccccc3)C(C(=O)NC(C)(C)C)c3ccncc3)n2)o1 (stereo not drawn)	>57	-1%	-3%	28%	0%	29%
CO[C@H]1C=CO[C@]2(C)Oc3c(C)c(O)c4c(O)c(c5c(c4c3C2=O)NC2(CCN(CC(C)C)CC2)N=5)=NC(=O)C(C)=CC=C[C@@H](C)[C@@H](O)[C@@H](C)[C@@H](O)[C@@H](C)[C@@H](OC(C)=O)[C@@H]1C	.	-2%[25.5 µM]	14%[25.6 µM]	-24%[25.6 µM]	1.6µM*	.
Cc1cccc(C)c1NC(=O)C(c1cccs1)N(Cc1ccco1)C(=O)Cn1nnc2ccccc21 (stereo not drawn)	>57	-1%	3%	16µM*	34%	?
COc1ccc2nc(NC(=O)C3CCCN(S(=O)(=O)c4cccc5nonc45)C3)sc2c1 (stereo not drawn)	>57	-5%	?	-21%	10µM*	-21%
COc1cc(C2c3c(oc4cc(C)c(C)cc4c3=O)C(=O)N2c2cc(C)ccn2)ccc1O (stereo not drawn)	>57	2%	-6%	-7%	5µM*	-12%
N=C(N)[C@H](N=Nc1ccccc1)C(N)=O	.	-1%[11.4 µM]	-8%[11.4 µM]	5%[11.4 µM]	5%[11.4 µM]	2%[11.4 µM]
SMILES	Bst PK mod	FLuc inh	ALOX15 inhib	HEK293 cAMP cs	Tau fil binding	TSHR ag
c1ccc2sc(N3CCN(Cc4nnnn4CC4CCCO4)CC3)nc2c1 (stereo not drawn)	>57	-2%	-3%	25µM*	-11%	?
COc1cccc2sc(Nc3nnc(-c4cccs4)o3)nc12	>57	16µM*	28%	-6%	52%	-13%
O=C(COc1ccccc1)Nc1ccc(-c2nnc(-c3ccco3)o2)cc1	>26	0%[25.5 µM]	.	.	.	.
Nc1nonc1-c1nc2ccccc2n1Cc1ccc(Cl)cc1	.	1%	-15%	16µM*	254%	?
CCOC(=O)c1cc(C)n(CCc2ccccc2)c1C	>57	0%	-6%	25µM*	4%	?
Cc1nc2cnc(N3CCN(C)CC3)nc2n(CCc2ccccc2)c1=O	.	1%[11.4 µM]	-4%	?	-6%	?
Cc1ccc(C(=O)/C=C/Nc2cccc(O)c2)cc1	1.3*	2.5µM*	.	.	.	.
O=C1NC(=S)S/C1=C1\Sc2ccccc2N1CCCS(=O)(=O)O	7.7*	1%	?	-3%	48%	-2%
C[C@@H](CN1c2ccccc2Sc2ccccc21)N(C)C	.	1%[25.5 µM]	16µM*!	1%[25.6 µM]	13µM*!	-1%[25.6 µM]
Cc1ccc2[nH]c3nc(CCCn4ccnc4-c4ccccc4)nnc3c2c1	.	2%[11.4 µM]	5%[11.4 µM]	-3%[11.4 µM]	.	.
O=C(Nc1cc(NC(=O)c2ccccc2)c(C(=O)O)cc1C(=O)O)c1ccccc1	.	.	-4%	3%	.	1%
O=c1c2ccccc2nc2n1CCC2	>57	2%	3.2µM*	7%	2%	3%
CCOC(=O)C1=C(C)N=c2s/c(=C/c3ccco3)c(=O)n2C1c1cccc(OC)c1 (stereo not drawn)	.	-2%	16µM*	-2%	3.2µM*	.
Cc1cc(C)nc(-n2nc(C)cc2NC(=O)CN2CCc3ccccc3C2)n1	>57	1%	-1%	25µM*	154%	?
COC1=Cc2c(ccc3ccc(=O)oc23)OC1(C)C	.	1%	32µM*	?	-2%	?
COC(=O)c1ccccc1NC(=O)c1ccc(F)cc1	.	2%	17%[25.6 µM]	?	?	?
Cc1cc2ccccc2c(=O)n1CC(=O)Nc1ccc2c(c1)OCO2	>57	1%	-2%	7%	6%	4%
O=C1CC(Nc2ccccc2)C(=O)N1c1ccc(N2CCOCC2)cc1 (stereo not drawn)	>57	1%	2%	5%	-12%	7%
Cc1ccc(O)c(C(=O)c2cnc3c(c2)CN(CCC(C)C)C(=O)N3)c1	>57	-2%	?	7%	-3%	4%[11.4 µM]
CO[C@@H]1COC(=O)[C@H](C)NC(=O)[C@@H](C)COC(=O)CCC[C@H]1C	.	3%[11.4 µM]	4%[11.4 µM]	1%[11.4 µM]	.	-6%[11.4 µM]
COc1ccc(C2C3=C(CC(C)(C)CC3=O)Oc3ncn(CC(C)C)c(=N)c32)cc1 (stereo not drawn)	>57	1%	0%	-30%	4µM*	?
